Compounds with a hit are over-represented: about 12% of the library has one in this group of screens.
PI5P4K alpha inh: inhibitors of human PI5P4K alpha; P48426; max response, %; PI5P4Kalpha enzyme, ADP-Glo luminescence, 60 min; hits give low values; hit rate 1.2% among 330,000; active means max response of -50% or lower; inconclusive means between -30% and -50%; inactive means -30% or higher; further: value at the top dose of about 77 µM; on the % scale 0 is the no-effect control and ±100 the full control effect
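ADP-Glo luminescence end-point read after a 60 min room-temperature kinase reaction of PI5P4Kalpha plus substrate, initiated with ATP at 5 microM final. Buffer: 0.038 M HEPES pH 7.4, EGTA, 0.1% CHAPS, 5% DMSO.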
BAZ2B inh: blocks human BAZ2B | AID 504333 | Q9UIF8 | AlphaScreen BAZ2B-H3K14Ac peptide displacement | hit rate 4.4% among 360,000 | Potency, µM (series often up to 114 µM), for inactives: top-dose activity change, negative = inhibition, hits mostly inhibitors; further: potency means the concentration at half of the fitted maximal effect; on the % scale 0 is the no-effect control and ±100 the full control effect; nearly all actives have a fitted effect of over 60% in size
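AlphaScreen luminescence quantifies BAZ2B engagement of H3K14Ac peptide; the protein and biotinylated peptide are both at 50 nM final, buffer PBS pH 7.4 with 0.01% Tween-20, all steps at room temperature.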
PLK1 PBD block: inhibitors of human PLK1 polo-box domain binding; P53350; Plk1 PBD binding of FITC phosphopeptide, fluorescence polarization; Potency, µM, inactives show max response, negative = inhibition, most hits filed as inhibitors; hit rate 2.8% among 360,000; AID 720504; further: potency means the concentration at half of the fitted maximal effect; series mostly up to about 57 µM; on the % scale 0 is the no-effect control and ±100 the full control effect; nearly all actives have a fitted effect of over 65% in size
Target sequence (P53350 whole entry, looked up, the tested form may be a part): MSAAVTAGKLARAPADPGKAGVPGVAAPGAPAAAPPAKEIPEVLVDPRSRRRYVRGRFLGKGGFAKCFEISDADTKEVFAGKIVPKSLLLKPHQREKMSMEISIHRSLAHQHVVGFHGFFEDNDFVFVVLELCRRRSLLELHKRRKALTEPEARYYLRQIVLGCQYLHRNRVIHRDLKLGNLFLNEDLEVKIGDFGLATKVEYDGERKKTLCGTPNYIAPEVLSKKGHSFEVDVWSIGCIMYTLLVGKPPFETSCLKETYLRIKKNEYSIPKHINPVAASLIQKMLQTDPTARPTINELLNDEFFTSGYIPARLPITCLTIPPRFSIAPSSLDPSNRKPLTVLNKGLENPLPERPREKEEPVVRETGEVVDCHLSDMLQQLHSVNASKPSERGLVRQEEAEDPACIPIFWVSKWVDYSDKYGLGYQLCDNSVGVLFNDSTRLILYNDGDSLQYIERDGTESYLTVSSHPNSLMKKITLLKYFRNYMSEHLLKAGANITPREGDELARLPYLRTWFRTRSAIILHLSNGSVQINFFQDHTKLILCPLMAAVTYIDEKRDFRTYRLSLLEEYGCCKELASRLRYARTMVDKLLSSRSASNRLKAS
G9a inh: blocks human histone lysine methyltransferase G9a | Q96KQ7 | G9a H3K9 monomethylation, AlphaScreen, 2 h | Potency, µM (doses to about 102 µM), inactives show at the highest dose activity, negative = inhibition, hits mostly inhibitors | hit rate 8.8% among 350,000 | AID 504332; further: potency means the concentration at half of the fitted maximal effect; on the % scale 0 is the no-effect control and ±100 the full control effect; nearly all actives have a fitted effect of over 75% in size
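Enzyme 20 nM + cpd, 15 min RT; add b-H3K9 pep 500 nM / SAM 20 uM; 2 h RT; anti-H3K9me1 Ab 0.5 ug/mL + SA donor / anti-rabbit acceptor beads 20 ug/mL each, 10 min; AlphaScreen read.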
HP1b chromo inh: blocks HP1-beta chromodomain binding to methylated histone tails; hit rate 0.56% among 390,000; Potency, µM (highest dose often 114 µM), without a hit: top-dose activity change, negative = inhibition, most hits filed as inhibitors; P83916; AlphaScreen HP1-beta / biotin-H3K9me3 peptide binding; AID 540317; further: potency means the concentration at half of the fitted maximal effect; nearly all actives have a fitted effect of over 70% in size
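AlphaScreen: HP1-beta (50 nM) preformed 30 min with biotin-H3(1-18)K9me3 peptide (50 nM) in PBS pH 7.4, 0.01% Tween-20. Compound added for 30 min at RT, then streptavidin donor/nickel chelate acceptor beads (10 ug/mL) for 30 min.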
JMJD2A Tudor: inhibitors of human JMJD2A Tudor domain | AlphaScreen JMJD2A-Tudor / H3K4me3 peptide binding | Potency, µM (highest dose often 114 µM), for the others: at the highest dose activity change, negative = inhibition, hits mostly inhibitors | hit rate 4.4% among 390,000; further: potency means the concentration at half of the fitted maximal effect; on the % scale 0 is the no-effect control and ±100 the full control effect; nearly all actives have a fitted effect of over 50% in size
Numbers without * were called inactive; [ ] = dose if it differs, or a comment. Unless noted, the call rests on the fitted dose curve; in most records, active means well fitted curve in the direction sought with a large enough effect; inconclusive means small, poorly fitted or top-dose-only effect, or another doubt; inactive means no such curve, though single readings can be large; an effect the other way counts as inactive or inconclusive.

`O=C(NCCCN1CCOCC1)c1onc(CSc2nc3ccccc3[nH]2)c1C(=O)NCCCN1CCOCC1` gave PI5P4K alpha inh 1, BAZ2B inh -25%, PLK1 PBD block -18%, G9a inh 50µM*, HP1b chromo inh 53% and JMJD2A Tudor -19%.
`CC(=O)Nc1ccc(S(=O)(=O)NC(CC(=O)NCCc2ccccc2)C(C)C)cc1` (configuration not stated) gave BAZ2B inh 9%, PLK1 PBD block -7%, G9a inh 22%[12.7 µM], HP1b chromo inh 18% and JMJD2A Tudor -21%.
`COc1ccc(NC2C[C@H]3CCCC(=O)N4CC[C@@H](C2)[C@@H]34)cc1` (some centres not stated) gave G9a inh 40µM*.
COCC(COS(N)(=O)=O)Cc1ccccc1 (configuration not stated) was read as PI5P4K alpha inh -2, BAZ2B inh -12%, PLK1 PBD block 5%, G9a inh 26%, HP1b chromo inh 52% and JMJD2A Tudor -5%.
CCC(=O)c1ccc(OCC(=O)O)cc1 was read as PI5P4K alpha inh 4, BAZ2B inh -32%, PLK1 PBD block 0%, G9a inh -15%, HP1b chromo inh 4% and JMJD2A Tudor -15%.
O=C(c1cccs1)N1CCN(c2ccc(F)cc2)CC1 was read as PI5P4K alpha inh -3, BAZ2B inh -4%, PLK1 PBD block -6%, G9a inh -8%[12.7 µM], HP1b chromo inh 14% and JMJD2A Tudor 5%.
For CCN(CC)CCNC(=S)Nc1ccc2nc(N3CCN(CC)CC3)cc(C)c2c1 the results were PI5P4K alpha inh -1, BAZ2B inh -11%, PLK1 PBD block inconclusive, G9a inh 45µM*, HP1b chromo inh -7% and JMJD2A Tudor -20%.
For CN(C)S(=O)(=O)c1ccc(NC(=O)C2CC(=O)N(Cc3ccccc3Cl)C2)cc1 (configuration not stated) the results were PI5P4K alpha inh 7, BAZ2B inh 4%, PLK1 PBD block -5%, G9a inh -10%, HP1b chromo inh -5% and JMJD2A Tudor -12%.
O=C(CCC1CCCN(C(=O)c2ccc3c(c2)OCCO3)C1)NCc1ccccc1F (configuration not stated) was read as PI5P4K alpha inh -5, BAZ2B inh -1%, PLK1 PBD block 1%, G9a inh 5%, HP1b chromo inh 53% and JMJD2A Tudor -4%.
O/N=C1/CCc2nonc2/C1=N/O was read as PI5P4K alpha inh -10, BAZ2B inh 10µM*, PLK1 PBD block -9%, G9a inh 0.71µM*, HP1b chromo inh 13% and JMJD2A Tudor inconclusive.
`COc1cc(-c2n[nH]c(=S)n2-c2ccccc2C(F)(F)F)cc(OC)c1OC` gave PI5P4K alpha inh -4, BAZ2B inh -16%, PLK1 PBD block -20%, G9a inh 3.5µM*, HP1b chromo inh 8% and JMJD2A Tudor inconclusive.
Screening CC[n+]1c(/C=C/C=C2/N(C)c3ccccc3C2(C)C)sc2ccccc21 returned G9a inh 8.9µM*.
For O=C(CCN1CCN(C(c2ccccc2)c2ccccc2)CC1)N/N=C/c1ccc(O)cc1 the results were PI5P4K alpha inh -4, BAZ2B inh inconclusive, PLK1 PBD block -1%, G9a inh -24%, HP1b chromo inh -20% and JMJD2A Tudor inconclusive.
For COc1ccc(CCC(=O)NCc2nc3cccnc3n2Cc2ccc(F)cc2)cc1 the results were BAZ2B inh 1%, G9a inh 16%[59 µM], HP1b chromo inh 9%[57 µM] and JMJD2A Tudor -8%.
For CN(C)CCCn1c(SCC(=O)N2c3ccccc3Sc3ccccc32)nc2ccccc2c1=O the results were PI5P4K alpha inh 13, BAZ2B inh inconclusive, PLK1 PBD block -19%, G9a inh 40µM*, HP1b chromo inh inconclusive and JMJD2A Tudor inconclusive.
`CC(=O)NC(CCS(C)(=O)=O)C(=O)Nc1ccccc1C` (configuration not stated) gave BAZ2B inh -2%, PLK1 PBD block -5%, G9a inh -16%[59 µM], HP1b chromo inh 19% and JMJD2A Tudor -22%.
